Reference: ChEMBL document CHEMBL1157539, “Thousands of chemical starting points for antimalarial lead identification” (Nature, 2010)

Legend:
Type in all cases: functional
Plasmodium falciparum [1] = test: GSK_TCMDC: Inhibition of Plasmodium falciparum 3D7 in whole red blood cells, using parasite LDH activity as an index of growth. Test compounds present at 2uM
Plasmodium falciparum [2] = test: GSK_TCMDC: Inhibition of Plasmodium falciparum Dd2 in whole red blood cells, using parasite LDH activity as an index of growth. Test compounds present at 2uM
HepG2 = test: GSK_TCMDC: Percent inhibition of human HepG2 cell line. Test compounds present at 10uM.

Compound | Inhibition (Plasmodium falciparum [1]) [%] | Inhibition (Plasmodium falciparum [2]) [%] | Inhibition (HepG2) [%]
CN1CCC(C(=O)Nc2ccc(-c3cccc(-c4nc5cc(C(F)(F)F)ccc5[nH]4)c3)cc2)CC1 | 100 | 97 | 28
O=C(Nc1ccccc1)c1c[nH]cn1 | 92 | 0 | 0
N#Cc1ccc(CN2CCC(Oc3ccc(NC(=O)c4cccs4)cc3Cl)C2)cc1.O=C(O)C(F)(F)F (stereo unspecified) | 96 | 95 | 31
CCCCCCNc1cc(C)nc2ccc(OC)cc12.Cl | 100 | 94 | 19
CC(C)COc1ccc(Cl)cc1Cc1nc(-c2nc3ccc(CN(C)C)cc3[nH]2)co1.Cl | 97 | 87 | 14
O=C(Cc1cccc2ccccc12)NC1CCN(c2ccnc3cc(Cl)ccc23)C1.O=C(O)C(F)(F)F (stereo unspecified) | 82 | 97 | 13
OCCCCCCNc1nc(NCc2ccccc2-c2ccc(C(F)(F)F)cc2)nc(N2CCNCC2)n1 | 89 | 16 | 13
COc1ccc(C(=O)Nc2cc(Cl)c3c(c2)C2CCCN2CC3)cc1C(F)(F)F.Cl (stereo unspecified) | 99 | 33 | 35
CCCN(CC)CCOC(=O)c1ccccc1 | 99 | 1 | 2
C=CCNC(=O)C(C)c1ccc2cc(OC)ccc2c1 (stereo unspecified) | 92 | 90 | 4
CN(C)CCNCc1nc(-c2ccc3c(Nc4ccc(Cl)cc4F)ccnc3c2)cs1 | 100 | 100 | 0
CO/C(=C\C=C\c1cc2cc(Cl)c(Cl)cc2[nH]1)C(=O)NCCCN1CCCC[C@@H]1C | 99 | 83 | 33
FC(F)(F)Oc1cccc(CNc2noc(-c3sccc3Br)n2)c1 | 100 | 97 | 0
CC(C)c1cccc(OCC2CCN(c3ccc(C(=O)Nc4ccccc4)cn3)CC2)c1 | 95 | 90 | 9
COc1cc2cc(-c3nc4ccccc4[nH]3)c(N)nc2cc1OC.Cl | 100 | 100 | 91
COc1ccc(-c2cnc3ccc(NCCCO)nn23)cc1OC | 98 | 90 | 9

Compound | Inhibition (Plasmodium falciparum [1]) [%] | Inhibition (Plasmodium falciparum [2]) [%] | Inhibition (HepG2) [%]
N=c1[nH]c2cccc3ccc4cccc1c4c32 | 100 | 69 | 26
Cc1ccc(N2CCN(CCCCNC(=O)c3ccc(NC(=O)c4ccc(Cl)cc4)cc3)CC2)c(C)c1 | 95 | 20 | 30
Cc1onc(-c2c(Cl)cccc2Cl)c1C(=O)NC1=NC(C)(C)ON1c1ccccc1 | 97 | 36 | 6
Cc1ccc2c(OCCN3CCC(Cc4ccc5c(c4)NC(=O)CO5)CC3)cc(F)cc2n1.Cl | 89 | 21 | 24
Cc1cc(Nc2cccc(Cl)c2)nc2ccc(NC(=O)c3ccc(=O)[nH]c3)cc12 | 100 | 23 | 12
O=c1cc(NCCC(CNCc2ccoc2)NCc2cc(Br)cc(Br)c2)[nH]c2ccccc12 (stereo unspecified) | 92 | 28 | 0
CCOC(=O)c1c(NC(NC(=O)c2ccc(C(C)(C)C)cc2)C(Cl)(Cl)Cl)sc2c1CCCC2 (stereo unspecified) | 98 | 94 | 1
CCCCCCCCN1CCCN(C(=O)c2cccc(NC(=O)Nc3ccc4ccccc4c3)c2)CC1.O=C(O)C(F)(F)F | 97 | 39 | 39
O=C(Nc1ccc(OC2CCN(Cc3ccsc3)C2)c(Cl)c1)c1ccc(F)cc1.O=C(O)C(F)(F)F (stereo unspecified) | 89 | 73 | 0
CCNc1cc(C)nc(Nc2ccc(NC(=O)c3ccccc3Br)cc2)n1 | 100 | 56 | 46
COc1ccc2nc(NC(N)=NC(=O)Nc3ccccc3)nc(C)c2c1 | 90 | 15 | 3
CN1CCN(c2ccc(-c3nc4ccc(OCc5cc(Cl)cc(Cl)c5)c(C(N)=O)c4[nH]3)cc2)CC1 | 100 | 85 | 45
Oc1cc2c(cc1CN1CCN(Cc3ccc(Cl)s3)CC1)CCC2 | 98 | 76 | 7
COc1ccc(-n2nc(C)c3c2NC(=O)CC3c2ccccc2OCc2ccccc2F)cc1 (stereo unspecified) | 93 | 70 | 38
Cc1cc(NCCC(=O)Nc2ccccc2)nc(NCc2ccccc2C)n1.O=C(O)C(F)(F)F | 100 | 57 | 6
O=C(Nc1ccc(Cl)c(Cl)c1)C1CCC(=O)N1[C@@H](Cc1ccccc1)C(=O)NCCc1ccc(Cl)cc1 (stereo partly specified) | 95 | 0 | 3
